Source: the supplement of paper PMC8699584
Counter-ions that a name gives are not always drawn. ± gives the standard deviation of the averaged measurements.

Each compound was assayed on Molm13 (assay: cell viability relative to DMSO control (bortezomib = 0%); higher = less growth inhibition). Conditions: 10 nM; 72 h.
Procedure, shortened: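 FLT3-ITD+ acute myeloid leukemia cells were dispensed onto a library of 679 approved and investigational compounds in 384-well plates, at 1000 cells per well in 50 µL and a single 10 nM dose, for 72 h. The screen was run in duplicate. Cell viability was read by CellTiter-Glo luminescence on an EnVision reader. Values were converted to percentages by per-plate linear regression between DMSO-treated cells (100%) and positive-control-treated cells (0%).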
Work on `CNC(=O)c1ccccc1Sc1ccc2c(/C=C/c3ccccn3)n[nH]c2c1` [Axitinib] yielded a cell viability of 120 ± 7%. For `O=C(NCc1cccc(O)c1)Nc1nc(-c2ccncc2)cs1`, the cell viability was 88.6 ± 11%. With `O=c1cc(-c2ccc(O)cc2)oc2cc(O)cc(O)c12` [Apigenin] the cell viability was 86.9 ± 19%. `Brc1c(Br)c(Br)c2n[nH]nc2c1Br` gave a cell viability of 113 ± 13%. For `COc1cc(OC)c(/C=C/S(=O)(=O)Cc2ccc(OC)c(OP(=O)(O)O)c2)c(OC)c1` [Briciclib], the cell viability was 114 ± 25%. `COc1cc2ncnc(Nc3cccc(Cl)c3)c2cc1OC` was tested, and the cell viability was 98.7 ± 14%. In the case of `CC(C)(C)Cn1c(N)nc2ccc(-c3[nH]c(C(C)(C)C)nc3-c3ccc(F)cc3)nc21`, the cell viability is reported as 100 ± 12%. `C[C@H](NC(=O)/C(C#N)=C/c1cccc(Br)n1)c1ccccc1` gave a cell viability of 103 ± 0.31%. `CC(C)c1ccc2c(c1)CC[C@H]1[C@](C)(CN)CCC[C@]21C` [Leelamine] gave a cell viability of 96.7 ± 8.5%. `CN1CCN(S(=O)(=O)c2ccc(-c3cnc(N)c(C(=O)Nc4cccnc4)n3)cc2)CC1` was tested, and the cell viability was 95.5 ± 17%. Work on `C#Cc1cccc(Nc2ncnc3cc(OCCOC)c(OCCOC)cc23)c1` [Erlotinib hydrochloride] yielded a cell viability of 108 ± 9.8%. Compound `Oc1cc(-c2nc(-c3ccccc3)[nH]c2-c2ccncc2)ccc1Cl` has a cell viability of 105 ± 34%. With `N#CC(c1ccnc(OCc2ccc(CN3CCOCC3)cc2)n1)c1nc2ccccc2s1` (stereo not given) the cell viability was 107 ± 20%. With `CC(=O)Nc1nc(C)c(-c2ccc(Cl)c(S(=O)(=O)NCCO)c2)s1` the cell viability was 104 ± 3.5%. `COC(=O)c1ccc2c(c1)NC(=O)/C2=C(\Nc1ccc(N(C)C(=O)CN2CCN(C)CC2)cc1)c1ccccc1` [Nintedanib (BIBF 1120)] was tested, and the cell viability was 83.62 ± 0.69%. For `Cc1nc(Nc2ncc(C(=O)Nc3c(C)cccc3Cl)s2)cc(N2CCN(CCO)CC2)n1` [Dasatinib], the cell viability was 111 ± 29%. In the case of `Oc1cccc(Nc2ncc(F)c(Nc3cccc(O)c3)n2)c1`, the cell viability is reported as 83 ± 15%. `CCCCC/C=C\C/C=C\C/C=C\C/C=C\CCCC(=O)NC[C@]1(C)CCC[C@]2(C)c3ccc(C(C)C)cc3CC[C@@H]12` [Arachidonic Acid Leelamide] was tested, and the cell viability was 105 ± 17%. `COc1cc2ncnc(Sc3nnc(C)s3)c2cc1OC` was tested, and the cell viability was 127 ± 30%. For `O=C1NC(=O)C(c2cnc3ccccn23)=C1c1cn2c3c(cc(F)cc13)CN(C(=O)N1CCCCC1)CC2`, the cell viability was 125 ± 6.1%. Compound `CN1C(=O)C(c2c[nH]c3ccccc23)=C(c2c[nH]c3ccccc23)C1=O` [Bisindolylmaleimide V] has a cell viability of 124 ± 11%. `CN1CCC(CNc2ccc3ncc(-c4cccc(OC(F)(F)F)c4)n3n2)CC1` [SGI-1776 free base] showed a cell viability of 92.3 ± 5.5%. `COc1cc2nccc(Oc3ccc(NC(=O)C4(C(=O)Nc5ccc(F)cc5)CC4)cc3)c2cc1OC` [XL184(Cabozantinib malate)] showed a cell viability of 15 ± 7.9%. With `CNC(=O)c1ccccc1Nc1nc(Nc2ccc(N3CCOCC3)cc2OC)ncc1Cl` the cell viability was 90.55 ± 0.19%. Compound `Cc1cnc(NC(=O)Nc2cc(Br)c(C)cc2OC[C@@H]2CNCCO2)cn1` has a cell viability of 101 ± 11%. Work on `O=C(O)c1cc(NCc2cc(O)ccc2O)ccc1O` [Lavendustin C] yielded a cell viability of 111 ± 13%. Work on `CN(c1ccccc1CNc1nc(Nc2ccc3c(c2)CC(=O)N3)ncc1C(F)(F)F)S(C)(=O)=O` yielded a cell viability of 112 ± 25%. In the case of `CO[C@@H]1[C@H](N(C)C(=O)c2ccccc2)C[C@H]2O[C@]1(C)n1c3ccccc3c3c4c(c5c6ccccc6n2c5c31)C(=O)NC4`, the cell viability is reported as 76.2 ± 3%. Work on `O=C1NCCCc2c1oc1ccc(O)cc21` yielded a cell viability of 107 ± 1.9%. Compound `O=C(NCCO)c1cccc(-c2cc(Nc3ccc(OC(F)(F)F)cc3)ncn2)c1` has a cell viability of 98.72 ± 0.31%. `COc1cc(N2CCN(C)CC2)ccc1Nc1nccc(-c2cn(C)c3cnccc23)n1` was tested, and the cell viability was 118 ± 3.1%. Work on `O=C(Nc1cc(Oc2cc(F)c(NC(=O)C3(C(=O)Nc4ccc(F)cc4)CC3)cc2F)ccn1)C1CC1` [Altiratinib(DCC2701)] yielded a cell viability of 106 ± 12%. With `Cc1ncc(CCCN(C)C)cc1Nc1ncc2c(n1)-c1ccc(C(F)(F)F)cc1NC(=S)C2` the cell viability was 100 ± 2.9%. For `Nc1nc(N)c2nc(-c3cccc(O)c3)c(-c3cccc(O)c3)nc2n1`, the cell viability was 96.7 ± 5%. For `CCCCCCCCCCCCC/C=C/[C@@H](O)[C@H](CO)N(C)C` [N,N-Dimethylsphingosine], the cell viability was 108 ± 20%. Work on `CCCCCCCCCC(=O)CC(O)S(=O)(=O)O` (stereo not given) [Sodium houttuyfonate] yielded a cell viability of 108 ± 1.5%. With `C[C@@H]1O[C@@H](Oc2c(-c3cc(O)c(O)c(O)c3)oc3cc(O)cc(O)c3c2=O)[C@H](O)[C@H](O)[C@H]1O` [Myricetrin] the cell viability was 89.1 ± 14%. `OCCn1cc(-c2cnc3nnn(Cc4ccc5ncccc5c4)c3n2)cn1` was tested, and the cell viability was 120 ± 24%. `COc1cc2ncnc(Oc3cccc(NC(=O)Nc4cc(C(C)(C)C(F)(F)F)on4)c3)c2cc1OC` was tested, and the cell viability was 115 ± 3.7%. With `C=CC(=O)N1CCC[C@@H](n2nc(-c3ccc(Oc4ccccc4)cc3)c3c(N)ncnc32)C1` the cell viability was 95.3 ± 9.3%.
